Bioassay records from PubChem.
Mtb UGM inh – M. tuberculosis UGM enzyme inhibitors, primary screen, biochemical, fluorescence polarization, single point. 0.06% of 320,000 active. UDP-galactopyranose mutase (Mycobacterium tuberculosis (strain ATCC 25618 / H37Rv)), …. purified UGM, fluorescence polarization probe displacement. inhibition, % at 10 µM; in the data active = inhibition above about 10%, passing the limit was not always enough
Target sequence (P9WIQ1 whole entry, looked up): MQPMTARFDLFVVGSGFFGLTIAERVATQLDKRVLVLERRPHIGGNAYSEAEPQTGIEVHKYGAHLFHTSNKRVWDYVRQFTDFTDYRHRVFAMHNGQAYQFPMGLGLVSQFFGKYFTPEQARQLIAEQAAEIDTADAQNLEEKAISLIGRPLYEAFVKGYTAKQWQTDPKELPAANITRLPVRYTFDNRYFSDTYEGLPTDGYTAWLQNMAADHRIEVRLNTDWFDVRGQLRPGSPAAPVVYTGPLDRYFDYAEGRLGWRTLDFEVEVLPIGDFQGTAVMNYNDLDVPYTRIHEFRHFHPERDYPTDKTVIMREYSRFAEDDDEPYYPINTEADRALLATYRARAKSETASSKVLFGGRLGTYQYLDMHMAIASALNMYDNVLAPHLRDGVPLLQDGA
Rv3671c inh – Rv3671c serine protease inhibitors, primary screen, biochemical, fluorescence polarization, M. tuberculosis H37Rv; AID 2606, 2010; P9WHR9; 0.048% of 320,000 active; inhibition, % at 5.96 µM; in the data active = inhibition above about 38%;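 also: extracellular domain of Rv3671c used as enzyme; 0% = enzyme with DMSO and 100% = no enzyme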
RecA intein inh – Mtb RecA intein splicing inhibitors, primary screen, biochemical, fluorescence, HTS. cell-free RecA intein splicing. inhibition, % (no concentration beside the values). 0.75% of 290,000 active. AID 2221, 2009; in the data active = inhibition above about 30%;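 also: 0% = vehicle wells and 100% = reference inhibitor control wells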
Mtb bLac sens – beta-lactam sensitization of Mtb H37Rv, H37Rv; M. tuberculosis H37Rv growth with meropenem, percent inhibition; inhibition, % at 25 µM; 0.27% of 330,000 active; call rule not given here;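 also: growth measured after seven days incubation then overnight dye step; 0% = bacteria only wells and 100% = bacteria with antibiotic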
FBA Mtb inh – Mtb FBA enzyme inhibitors, primary screen, biochemical, fluorescence, strain H37Rv; Fructose-bisphosphate aldolase (Mycobacterium tuberculosis (strain ATCC 25618 / H37Rv)), …; inhibition, % at 1 µM; 2.3% of 360,000 active; purified M. tuberculosis FBA, fluorescence read-out; in the data active = inhibition above about 27%;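 also: 0% = vehicle and 100% = reference inhibitor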
GDH-TPI counter – GDH-TPI coupling enzyme inhibitors, primary screen, artefact control for M. tuberculosis FBA inhibitor project, biochemical, absorbance, full deck; GDH-TPI coupled enzyme counterscreen, NADH absorbance; inhibition, % at 4.8 µM; 1.2% of 360,000 active; AID 588335, 2011; in the data active = inhibition above about 30%;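 also: 0% = DMSO wells and 100% = wells lacking the enzyme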
* marks the source's active call; other numbers are inactive results; i = inactive; nt = no result given; + = active, no number. Hits are enriched below; roughly 4% of the tested compounds scored in any of these assays.

SMILES | Mtb UGM inh | Rv3671c inh | RecA intein inh | Mtb bLac sens | FBA Mtb inh | GDH-TPI counter
CC(=O)NC(c1ccccc1)c1nc(-c2cc3ccccc3o2)cs1 (stereo not given) | nt | nt | nt | nt | 0 | 7
COc1ccc(/C=N\NC(=O)c2cc3c(ccc4ccccc43)o2)cc1O | -3 | nt | -5 | 1 | 9 | 39*
CCCn1c(O)c(N=NC(=O)c2ccco2)c2ccccc21 | 1 | -18 | 3 | 94 | 6 | 33*
Cc1cccc(N2CC(C(=O)OCC(=O)c3ccc(OC(=O)c4cccs4)cc3)CC2=O)c1C (stereo not given) | 0 | -4 | 36* | 1 | 1 | -1
COc1ccc(-c2cn3cccnc3n2)cc1NC(=O)C(C)Oc1ccccc1 (stereo not given) | -4 | -5 | 0 | 21 | 122* | 13
Cc1nc(N/N=C/c2cccnc2)cc(N2CCOCC2)n1 | nt | nt | nt | nt | -2 | 31*
CCc1ccc(CN2CCN(C(=O)Cc3ccccc3)CC2)cc1 | -1 | 8 | 0 | -7 | -1 | -6
N#C/C(=N\Nc1ccc(S(=O)(=O)N2CCCCCC2)cc1)C(N)=S | -3 | 2 | 9 | 3 | -25 | 2
COc1ccc(/C=N/NC(=O)c2c(C)nc3ccc(Br)cn23)cc1OC | -3 | 1 | 2 | -1 | -2 | 46*
CCOc1ccccc1OCC(=O)NCCc1ccc(S(N)(=O)=O)cc1 | -1 | -4 | 1 | -6 | -2 | -7
CCOC(=O)c1nn(-c2ccc3c(c2)CCN3C(C)=O)cc1O | 1 | -17 | 0 | -4 | + | 26
O=C(CC1S/C(=N/N=C/c2cccs2)NC1=O)Nc1ccc(Cl)cc1 (stereo not given) | nt | -45 | 3 | -2 | -3 | 31*
COc1cccc(-c2cc(NC=O)c3ncc(-c4ccc(C(C)=O)cc4)n3c2)c1 | nt | nt | nt | nt | 2 | 17
CCN(C(=O)c1cnc2scc(C)n2c1=O)c1ccccc1C | 1 | 4 | -1 | 1 | 3 | 31*
CCCc1cc(=O)oc2cc(C)c(CN3CCCC3)c(O)c12 | -2 | -8 | -1 | 30 | 11 | 14
COc1cc(/C=N/NC(=O)/C(=C\c2ccc3c(c2)OCO3)NC(=O)c2ccccc2)ccc1O | 3 | 4 | -1 | 8 | -4 | 47*
Cc1ccc2[nH]c(O)c(N=NC(N)=S)c2c1 | 2 | 0 | 4 | -1 | -7 | 38*
Cc1ccc(C=C2C(Cl)=C(Cl)C(Cl)=C2Cl)cc1 | -3 | 4 | 31* | 99 | nt | nt
O=C(/C=C/c1cccs1)Nc1ccncc1 | 0 | -5 | -1 | 2 | -2 | 36*
NC(=O)CSc1oc(-c2ccco2)nc1S(=O)(=O)c1ccc(F)cc1 | 1 | 9 | 1 | 0 | -1 | -2
BrC(/C=N/N1CCN(Cc2ccccc2)CC1)=C/c1ccccc1 | 0 | -5 | 10 | -4 | 0 | 31*
Cc1ccc(NC(=O)COC(=O)c2ccc3c(c2)OCO3)c(C)c1 | 2 | 5 | -2 | -4 | 1 | 18
Cc1c(NS(=O)(=O)c2cc(C(=O)NCC3CCCO3)cc(Cl)c2Cl)c(=O)n(-c2ccccc2)n1C (stereo not given) | 0 | 7 | -2 | -3 | 0 | -1
COc1ccccc1/C=C/C(=O)OCC(=O)N1CCc2ccccc21 | -2 | -17 | nt | 2 | 8 | 3
O=C(/C=C/c1ccc(F)cc1)NC(=S)Nc1ccccc1 | 0 | nt | -1 | 3 | -6 | 12
SMILES | Mtb UGM inh | Rv3671c inh | RecA intein inh | Mtb bLac sens | FBA Mtb inh | GDH-TPI counter
COc1ccc(/C=N/NC(=O)c2ccncc2)cc1CSc1nc2ccccc2s1 | 0 | -178 | 19 | 98 | 2 | 31*
O=C(N/N=C/c1cccc([N+](=O)[O-])c1)c1cnccn1 | 0 | -15 | 1 | -4 | 1 | 16
CCOC(=O)C(/C=C(\C#N)C(=O)OCC)=C(/N)N1CCN(c2ccccc2)CC1 | 3 | 4 | -3 | -9 | 0 | 36*
CC(=O)c1ccc(NC(=S)NC(=O)/C=C/c2ccco2)cc1 | 2 | -8 | 3 | 6 | -2 | 51*
CC(=O)C1=C(O)C(=O)N(Cc2ccccc2)C1c1cccs1 (stereo not given) | 1 | 6 | 1 | -2 | 1 | 31*
Cc1c(CC(=O)N2CCC(C(N)=O)CC2)c(=O)oc2cc3c(cc12)CCC1(CCCCC1)O3 | -2 | 0 | 2 | 1 | + | 18
CCCCOc1ccc(C(=O)N/C(=C/C=C/c2ccccc2)C(=O)NCCCO)cc1 | 3 | -18 | 10 | -1 | 1 | 26
O=C(CN1C(=O)NC2(CCCCC2)C1=O)Oc1ccc2ccc(=O)oc2c1 | 0 | -2 | nt | -5 | + | 14
O=C(CN1CCN(Cc2ccccc2Cl)C1=O)NCc1ccccn1 | -2 | 13 | -3 | -3 | -3 | 19
CCOC(=O)C1CCN(C(=O)c2cc3c(=O)n4ccccc4nc3n2C)CC1 | 2 | -3 | -209 | -5 | 133* | 16
NC1=NC(=O)/C(=C/c2cccs2)S1 | -2 | 0 | nt | 10 | -2 | 32*
O=C(CC(C(=O)O)c1cccc(Br)c1)c1ccc(Cl)cc1 (stereo not given) | 0 | -9 | -4 | 4 | 0 | 7
Nc1c(Sc2ccccc2)c(=O)[nH]c(=O)n1Cc1ccccc1 | -1 | -11 | 1 | -1 | 0 | -1
CCOC(=O)C(/C=C(\C#N)C(=O)OCC)=C(/N)N1CCN(c2c(C)cccc2C)CC1 | 6 | 6 | -1 | -12 | 4 | 50*
Cn1c(O)c(/C=N/N2CCOCC2)c(=O)n(-c2ccccc2)c1=S | 0 | 8 | -1 | -11 | 0 | 35*
CCc1ccc(-c2cc(C(=O)O)c3ccccc3n2)s1 | 4 | nt | -12 | 7 | 152* | 38*
CCN(CC)c1ccc(C=Nc2ccc(OC)c(S(=O)(=O)N3CCOCC3)c2)c(O)c1 | 0 | -11 | nt | 1 | -1 | 32*
Cc1nnc(SCC(=O)NC(C)(C)C)n1NCc1ccc(Cl)cc1 | -3 | -2 | -4 | 1 | -4 | -4
Cc1cc(OCC(=O)Nc2ccc(Br)cc2)cc2c1C(=O)CC(C)(C)O2 | 2 | -32 | 1 | 33 | 1 | -4
CCN(CC)CCN1C(=O)C(=O)/C(=C(/O)c2ccc(Cl)cc2)C1c1ccncc1 (stereo not given) | nt | nt | nt | nt | 3 | 11
CC1(c2ccccn2)Nc2ccccc2-c2nc3ccccc3n21 (stereo not given) | -3 | -4 | -14 | 5 | 112* | 23
Cc1nc2oc(C(=O)c3ccc(Br)cc3)c(N)c2c2c1COC(C)(C)C2 | -1 | 2 | -6 | 13 | 4 | 13
N#Cc1nc(-c2ccco2)oc1NCCN1CCOCC1 | -2 | 2 | 1 | -4 | 26 | 7
